Source: PubChem BioAssay (Tox21)
Results filed as inconclusive are left out. Activity calls are given as the source filed them. Unless noted, calls come from the whole dose curve; as a rule, active = well fitted curve in the direction sought with a large enough effect in the repeat runs; inconclusive = weak or mixed curves; inactive = no such curve, though single readings can be large; an effect the other way counts as inactive or inconclusive.

Key:
[1] = qHTS assay to identify small molecule agonists of the androgen receptor (AR) signaling pathway in the presence of an antagonist - cell viability counter screen (AID 1259379); note: nearly all actives have a fitted effect of over 25% in size; note: potency is the fitted concentration of half-maximal effect;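 for activity change, negative = cytotoxicity: MDA-kb2 human breast cancer cells carrying an MMTV luciferase reporter; series mostly up to about 92 µM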
Procedure, shortened: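 In MDA-kb2 cells (human breast carcinoma, MMTV-luciferase), compounds at 15 concentrations plus 3.0uM nilutamide; 16 hr, 37C, 0% CO2; CellTiter-Fluor fluorescence read for viability.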

[2] = qHTS assay to identify small molecule agonists of the estrogen receptor beta (ER-beta) signaling pathway - cell viability counter screen (AID 1259380); note: nearly all actives have a fitted effect of over 30% in size; note: potency is the fitted concentration of half-maximal effect
Procedure, shortened: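 Viability of ER-beta-UAS-bla HEK293T cells was determined by CellTiter-Glo luminescence following 16 hr treatment with test compounds at 37C.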

[3] = qHTS assay to identify small molecule antagonists of the estrogen receptor beta (ER-beta) signaling pathway - cell viability counter screen (AID 1259382);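 note: HEK293T cells carrying ER-beta-UAS-bla reporter stimulated with estradiol; series mostly up to about 92 µM; nearly all actives have a fitted effect of over 55% in size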
Procedure, shortened: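 Tox21 10K library tested in qHTS format on ER-beta-bla HEK293T cells stimulated with 1nM E2; 16 hr treatment at 37C. Same-well CellTiter-Glo luminescence served as the cell viability measure.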

[4] = target: Estrogen receptor (Homo sapiens) (UniProt P03372); test: qHTS assay to identify small molecule agonists of the estrogen receptor alpha (ER-alpha) signaling pathway in the presence of an antagonist (AID 1259383; calls by dose curve; note: top concentration of the series differs between compounds; nearly all actives have a fitted effect of over 15% in size)
Procedure, shortened: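 In VM7Luc4E2 cells, 4,000 per well, compounds at 15 concentrations were co-incubated 22hr at 37C with 10.0nM final ICI-182,780. Luminescence from the stably transfected 4×ERE-luciferase reporter was recorded 30min after ONE-Glo addition.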

[5] = qHTS assay to identify small molecule agonists or antagonists of the thyroid stimulating hormone receptor (TSHR) signaling pathway - wild type cell line counter screen (AID 1259384; calls by dose curve)
Procedure, shortened: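 Counter screen in untransfected Hek293: compounds (15-point titration, triplicate) plus phosphodiesterase inhibitor Ro20-1724 added after 18 h plating; 30 min RT. Intracellular cAMP via competitive d2/cryptate immunoassay, 1 h incubation.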

[6] = target: Thyrotropin receptor (Homo sapiens) (UniProt P16473); test: qHTS assay to identify small molecule antagonists of the thyroid stimulating hormone receptor (TSHR) signaling pathway (AID 1259385; calls by dose curve; note: nearly all actives have a fitted effect of over 20% in size)
Procedure, shortened: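 Antagonist mode: compound-treated TSHR-expressing HEK293 cells were stimulated with 1.5 ng/mL TSH (final) in presence of Ro20-1724 for 30 min at RT. HTRF cAMP detection after 1 h; each compound tested at 15 concentrations, triplicate.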

[7] = qHTS assay to identify small molecule agonists of the estrogen receptor alpha (ER-alpha) signaling pathway in the presence of an antagonist - cell viability counter screen (AID 1259386);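 note: cells exposed to compounds for 22 h at 37 °C before the viability read; nearly all actives have a fitted effect of over 30% in size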; note: potency is the fitted concentration of half-maximal effect; for activity change, negative = cytotoxicity: series mostly up to about 92 µM
Procedure, shortened: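 Fluorescent CellTiter-Fluor viability signal from VM7Luc4E2 cells, with the reagent added during the final hour of a 22hr compound exposure at 37C in the presence of 10.0nM ICI-182,780.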

[8] = target: Progesterone receptor (Homo sapiens) (UniProt P06401); test: qHTS assay to identify small molecule agonists of the progesterone receptor (PR) signaling pathway (AID 1346784; calls by dose curve; note: nearly all actives have a fitted effect of over 30% in size)
Procedure, shortened: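 Fluorescence from LiveBLAzer B/G FRET substrate cleavage (2 hr, RT) reported PR activation in PR-UAS-bla HEK 293T cells treated 16 hr at 37C/5% CO2 with compounds; medium contained 2% charcoal-stripped FBS.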

[9] = target: Androgen receptor (Homo sapiens) (UniProt P10275); test: qHTS assay to identify small molecule agonists of the androgen receptor (AR) signaling pathway in the presence of an antagonist (AID 1259381; calls by dose curve; note: nearly all actives have a fitted effect of over 15% in size)
Procedure, shortened: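 Here, 15-concentration compound series were pin-transferred onto MDA-kb2 MMTV-luciferase cells already dosed with nilutamide (3.0uM final). After 16hr at 37C, ONE-Glo was added and luminescence read 30min later at room temperature.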
% is set by controls: 0 for no effect and ±100 for the full control effect.

Sequence of Androgen receptor (Homo sapiens) (P10275 whole entry, looked up): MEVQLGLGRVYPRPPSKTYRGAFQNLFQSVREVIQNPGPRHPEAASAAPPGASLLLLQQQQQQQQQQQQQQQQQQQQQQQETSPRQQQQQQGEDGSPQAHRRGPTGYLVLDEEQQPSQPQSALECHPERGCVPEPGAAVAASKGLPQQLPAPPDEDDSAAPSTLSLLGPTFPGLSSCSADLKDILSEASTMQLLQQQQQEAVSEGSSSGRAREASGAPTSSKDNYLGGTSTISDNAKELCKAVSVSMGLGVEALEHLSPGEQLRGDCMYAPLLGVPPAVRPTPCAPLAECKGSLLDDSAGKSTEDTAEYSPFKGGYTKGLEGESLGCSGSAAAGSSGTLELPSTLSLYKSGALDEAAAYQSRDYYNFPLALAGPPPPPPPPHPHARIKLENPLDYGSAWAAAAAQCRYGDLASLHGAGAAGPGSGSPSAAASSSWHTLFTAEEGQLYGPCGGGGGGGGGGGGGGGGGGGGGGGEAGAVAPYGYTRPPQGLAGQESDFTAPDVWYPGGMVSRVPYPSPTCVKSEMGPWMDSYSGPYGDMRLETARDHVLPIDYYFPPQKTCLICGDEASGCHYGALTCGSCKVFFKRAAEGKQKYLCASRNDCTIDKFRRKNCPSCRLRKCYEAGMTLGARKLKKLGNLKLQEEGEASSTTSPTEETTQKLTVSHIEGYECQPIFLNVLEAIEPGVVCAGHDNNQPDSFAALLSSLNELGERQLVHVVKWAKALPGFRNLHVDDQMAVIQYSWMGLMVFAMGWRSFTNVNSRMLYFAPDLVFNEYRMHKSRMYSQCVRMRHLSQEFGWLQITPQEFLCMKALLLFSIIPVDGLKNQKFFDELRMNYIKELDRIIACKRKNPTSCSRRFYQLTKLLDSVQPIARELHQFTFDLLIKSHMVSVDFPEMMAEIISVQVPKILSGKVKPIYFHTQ
Sequence of Progesterone receptor (Homo sapiens) (P06401 whole entry, looked up): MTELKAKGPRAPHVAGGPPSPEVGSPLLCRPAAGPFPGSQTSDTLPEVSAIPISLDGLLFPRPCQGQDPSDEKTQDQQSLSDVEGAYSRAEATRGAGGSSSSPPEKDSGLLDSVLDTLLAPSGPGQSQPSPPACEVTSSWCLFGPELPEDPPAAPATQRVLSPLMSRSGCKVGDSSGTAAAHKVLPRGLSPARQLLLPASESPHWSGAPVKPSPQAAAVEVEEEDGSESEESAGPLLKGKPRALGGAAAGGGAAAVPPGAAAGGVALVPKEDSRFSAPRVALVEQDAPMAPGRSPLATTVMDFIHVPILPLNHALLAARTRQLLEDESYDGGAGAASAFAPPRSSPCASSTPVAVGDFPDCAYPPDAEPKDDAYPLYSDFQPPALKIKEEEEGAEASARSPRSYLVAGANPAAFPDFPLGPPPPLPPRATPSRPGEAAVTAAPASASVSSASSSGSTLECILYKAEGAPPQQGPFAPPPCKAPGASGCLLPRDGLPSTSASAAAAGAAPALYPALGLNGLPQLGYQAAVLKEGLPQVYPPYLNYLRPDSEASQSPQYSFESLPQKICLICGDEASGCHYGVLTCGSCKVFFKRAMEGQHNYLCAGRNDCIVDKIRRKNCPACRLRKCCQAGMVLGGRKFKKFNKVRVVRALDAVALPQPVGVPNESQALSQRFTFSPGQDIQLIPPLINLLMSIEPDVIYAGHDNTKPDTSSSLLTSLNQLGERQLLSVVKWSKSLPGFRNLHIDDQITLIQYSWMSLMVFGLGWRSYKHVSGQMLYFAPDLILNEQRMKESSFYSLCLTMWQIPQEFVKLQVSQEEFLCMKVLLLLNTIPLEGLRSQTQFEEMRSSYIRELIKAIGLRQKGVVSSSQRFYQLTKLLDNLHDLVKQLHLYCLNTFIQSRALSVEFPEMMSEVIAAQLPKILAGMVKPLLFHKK
Sequence of Estrogen receptor (Homo sapiens) (P03372 whole entry, looked up): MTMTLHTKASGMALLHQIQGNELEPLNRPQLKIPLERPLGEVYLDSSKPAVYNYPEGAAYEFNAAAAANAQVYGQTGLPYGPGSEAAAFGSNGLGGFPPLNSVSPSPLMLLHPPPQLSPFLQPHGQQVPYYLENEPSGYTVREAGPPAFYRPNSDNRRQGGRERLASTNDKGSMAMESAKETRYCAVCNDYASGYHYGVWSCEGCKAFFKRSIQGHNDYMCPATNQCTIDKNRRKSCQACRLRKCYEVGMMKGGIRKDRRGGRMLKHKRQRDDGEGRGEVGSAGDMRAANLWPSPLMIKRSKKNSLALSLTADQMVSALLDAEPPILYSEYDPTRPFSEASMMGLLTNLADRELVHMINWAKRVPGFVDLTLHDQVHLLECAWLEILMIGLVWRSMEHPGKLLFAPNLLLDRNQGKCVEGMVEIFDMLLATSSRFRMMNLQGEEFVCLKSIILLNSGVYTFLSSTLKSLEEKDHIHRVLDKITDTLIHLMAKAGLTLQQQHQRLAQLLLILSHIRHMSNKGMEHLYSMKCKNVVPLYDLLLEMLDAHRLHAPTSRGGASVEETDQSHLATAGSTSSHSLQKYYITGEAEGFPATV
Sequence of Thyrotropin receptor (Homo sapiens) (P16473 whole entry, looked up): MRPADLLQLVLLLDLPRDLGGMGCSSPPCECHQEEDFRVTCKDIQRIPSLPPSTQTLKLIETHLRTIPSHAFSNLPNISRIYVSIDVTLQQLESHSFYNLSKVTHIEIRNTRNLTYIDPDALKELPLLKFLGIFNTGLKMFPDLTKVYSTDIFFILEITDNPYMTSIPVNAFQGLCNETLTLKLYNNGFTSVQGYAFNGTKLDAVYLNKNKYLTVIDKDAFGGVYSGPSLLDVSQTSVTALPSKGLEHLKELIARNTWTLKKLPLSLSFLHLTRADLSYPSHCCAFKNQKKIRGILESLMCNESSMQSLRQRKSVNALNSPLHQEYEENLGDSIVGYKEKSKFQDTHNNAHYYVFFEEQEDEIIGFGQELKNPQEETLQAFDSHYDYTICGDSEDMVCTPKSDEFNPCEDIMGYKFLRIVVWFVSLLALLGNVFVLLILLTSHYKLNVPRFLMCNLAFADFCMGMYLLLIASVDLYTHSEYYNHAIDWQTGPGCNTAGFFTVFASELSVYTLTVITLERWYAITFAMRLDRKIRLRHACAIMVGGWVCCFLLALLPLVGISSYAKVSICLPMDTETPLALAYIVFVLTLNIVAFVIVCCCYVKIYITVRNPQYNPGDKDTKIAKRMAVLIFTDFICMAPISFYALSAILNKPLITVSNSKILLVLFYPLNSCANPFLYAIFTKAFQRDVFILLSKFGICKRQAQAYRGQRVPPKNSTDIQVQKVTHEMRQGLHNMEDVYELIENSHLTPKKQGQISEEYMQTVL

COP(=O)(OC)OC(c1ccc(Cl)cc1)P(=O)(OC)OC (configuration not stated)
inactive: Potency [1] | Potency [2] | outcome [3] | outcome [4] | outcome [5] | outcome [6] | Potency [7] | Potency [8]

C=COCCOCCOCCOC=C
inactive: Potency [1] | Potency [2] | Potency [9] | outcome [3] | outcome [5] | outcome [6] | Potency [7] | Potency [8]

CCn1ccc(NS(=O)(=O)c2ccc(N)cc2)nc1=O
inactive: Potency [1] | Potency [2] | outcome [3] | outcome [4] | outcome [5] | outcome [6] | Potency [7] | Potency [8]

CCOc1cc(NC(C)=O)ccc1C(=O)OC
inactive: Potency [1] | Potency [2] | outcome [3] | outcome [4] | outcome [5] | outcome [6] | Potency [7] | Potency [8]

c1ccc2nccnc2c1
inactive: Potency [1] | Potency [2] | outcome [3] | outcome [4] | outcome [5] | outcome [6] | Potency [7] | Potency [8]

CCNC(=O)C1CC(C)CCC1C(C)C (configuration not stated)
inactive: Potency [1] | Potency [2] | outcome [3] | outcome [4] | outcome [5] | outcome [6] | Potency [7] | Potency [8]

Cc1cccc2nccnc12
inactive: Potency [1] | Potency [2] | outcome [3] | outcome [4] | outcome [5] | outcome [6] | Potency [7] | Potency [8]

CN1CCN(CC(=O)N2c3ccccc3C(=O)Nc3cccnc32)CC1
inactive: activity change, negative = cytotoxicity [1] -6.25% [at 8.39 µM] | activity change, negative = cytotoxicity [2] 5.53% [at 8.39 µM] | activity change, negative = cytotoxicity [3] 9.64% [at 8.39 µM] | activation [4] 0.843% [at 8.39 µM] | cAMP activity change [5] -2.81% [at 8.39 µM] | activity change, negative = inhibition [6] 0.681% [at 8.39 µM] | activity change, negative = cytotoxicity [7] -1.63% [at 8.39 µM] | activation [8] -0.718% [at 8.39 µM]

O=C1c2ccccc2C(=O)N1CCl
inactive: Potency [1] | Potency [2] | Potency [9] | outcome [3] | Potency [7] | Potency [8]

Nc1cccc(O)c1
inactive: Potency [1] | Potency [2] | outcome [3] | outcome [4] | outcome [5] | outcome [6] | Potency [7] | Potency [8]

COc1nccnc1NS(=O)(=O)c1ccc(N)cc1
inactive: Potency [1] | Potency [2] | Potency [9] | outcome [5] | outcome [6] | Potency [7]

Cc1cc2cc3c(C)cc(=O)oc3c(C)c2o1
inactive: Potency [1] | Potency [2] | outcome [3] | outcome [4] | outcome [5] | outcome [6] | Potency [7] | Potency [8]

CCCCCCCCC1CCC(=O)O1 (configuration not stated)
inactive: Potency [1] | Potency [2] | outcome [3] | outcome [4] | outcome [5] | outcome [6] | Potency [7] | Potency [8]

CO[C@@H]1[C@@H](OC(N)=O)[C@@H](O)[C@H](Oc2ccc3c(O)c(NC(=O)c4ccc(O)c(CC=C(C)C)c4)c(=O)oc3c2C)OC1(C)C
inactive: Potency [1] | Potency [2] | outcome [3] | outcome [4] | outcome [5] | outcome [6] | Potency [8]

CCN1CCc2nc(N)oc2CC1
inactive: Potency [1] | Potency [2] | outcome [3] | outcome [4] | outcome [5] | outcome [6] | Potency [7] | Potency [8]

O=C1c2ccccc2C(=O)c2cc(S(=O)(=O)O)ccc21
inactive: Potency [1] | Potency [2] | outcome [3] | outcome [4] | outcome [5] | outcome [6] | Potency [8]

CC(C)CCCC(C)(C)O
inactive: Potency [1] | Potency [2] | outcome [3] | outcome [4] | outcome [5] | outcome [6] | Potency [7] | Potency [8]

O=C1O[C@@H]2[C@@H](O)[C@H](O)O[C@@H]2[C@H]1O
inactive: Potency [1] | Potency [2] | outcome [3] | outcome [4] | outcome [5] | outcome [6] | Potency [8]

CCOC(=O)/C=C/c1ccccc1
inactive: Potency [1] | Potency [2] | outcome [3] | outcome [4] | outcome [5] | outcome [6] | Potency [7] | Potency [8]

CC(C)C(=O)OCCc1ccccc1
inactive: Potency [1] | Potency [2] | outcome [3] | outcome [4] | outcome [5] | outcome [6] | Potency [7]

Cc1cccc(OCC(O)CNC(C)(C)C)c1C (configuration not stated)
active: Potency [2] 13.3 µM
inactive: Potency [1] | Potency [9] | outcome [5] | outcome [6] | Potency [7] | Potency [8]

CC(C)CC(=O)O
inactive: Potency [1] | Potency [2] | outcome [3] | outcome [4] | outcome [5] | outcome [6] | Potency [7] | Potency [8]

O=C1c2ccccc2C(=O)C1c1ccccc1
inactive: Potency [1] | Potency [2] | outcome [3] | outcome [4] | outcome [5] | outcome [6] | Potency [7] | Potency [8]

Nc1ccc([N+](=O)[O-])c(N)c1
active: Potency [1] 29.9 µM | Potency [7] 29.9 µM
inactive: Potency [2] | outcome [3] | outcome [4] | outcome [5] | outcome [6] | Potency [8]

CC(C)N(c1ccccc1)C(C)C
inactive: Potency [1] | Potency [2] | outcome [3] | outcome [4] | outcome [5] | outcome [6] | Potency [7] | Potency [8]

Cc1cccc(C)c1OCC(C)N (configuration not stated)
inactive: Potency [1] | Potency [2] | outcome [3] | outcome [4] | outcome [5] | outcome [6] | Potency [7] | Potency [8]

NS(=O)(=O)c1cc2c(cc1Cl)CN(C1CCCCC1)C2=O
inactive: Potency [1] | Potency [2] | Potency [9] | outcome [3] | outcome [5] | outcome [6] | Potency [8]

CC/C=C\CC1=C(C)CCC1=O
inactive: Potency [1] | Potency [2] | Potency [9] | outcome [3] | outcome [5] | outcome [6] | Potency [7] | Potency [8]

CCCCOC(=O)c1ccccc1
inactive: Potency [1] | Potency [2] | Potency [9] | outcome [4] | outcome [5] | outcome [6] | Potency [8]

CCc1ccc(C=O)cc1
inactive: Potency [1] | Potency [2] | outcome [3] | outcome [5] | outcome [6] | Potency [7] | Potency [8]

CN(CCOc1ccc(NS(C)(=O)=O)cc1)CCc1ccc(NS(C)(=O)=O)cc1
inactive: Potency [1] | Potency [2] | outcome [3] | outcome [5] | outcome [6] | Potency [7] | Potency [8]

CCCCCOC(=O)CCC
inactive: Potency [1] | Potency [2] | outcome [3] | outcome [5] | Potency [7] | Potency [8]

CC(=O)c1ccc2c(c1)Cc1ccccc1-2
inactive: Potency [1] | Potency [2] | outcome [3] | outcome [4] | Potency [7] | Potency [8]

CCCCOCCOC(=O)COc1nc(Cl)c(Cl)cc1Cl
inactive: Potency [1] | Potency [2] | outcome [3] | outcome [5] | outcome [6] | Potency [7] | Potency [8]

Cc1nc2n(c(=O)c1CCN1CCC(c3noc4cc(F)ccc34)CC1)CCC[C@H]2O
inactive: activity change, negative = cytotoxicity [1] -2.37% [at 19 µM] | activity change, negative = cytotoxicity [2] -7.67% [at 19 µM] | activity change, negative = cytotoxicity [3] 1.75% [at 19 µM] | activation [4] 0% [at 19 µM] | cAMP activity change [5] -2.33% [at 18.9 µM] | activity change, negative = inhibition [6] -7.26% [at 19 µM] | activation [8] -1.98% [at 19 µM]

CCOCCOC(=O)/C=C/c1ccc(OC)cc1
inactive: Potency [1] | Potency [2] | outcome [3] | outcome [5] | Potency [7] | Potency [8]

COc1cc(N)ccc1C
inactive: Potency [1] | Potency [2] | outcome [3] | outcome [5] | outcome [6] | Potency [7] | Potency [8]

CCOC(=O)CC(=O)c1ccccc1
inactive: Potency [1] | Potency [2] | outcome [3] | outcome [5] | outcome [6] | Potency [7] | Potency [8]

C[Si](C)(C)C
inactive: Potency [1] | Potency [2] | outcome [3] | outcome [5] | outcome [6] | Potency [7] | Potency [8]

CC(N)C(=O)OC(C)(C)Cc1ccc(Cl)cc1 (configuration not stated)
inactive: Potency [1] | Potency [2] | outcome [3] | outcome [5] | outcome [6] | Potency [8]

N[C@@H](CCC(=O)N[C@@H](CS)C(=O)NCC(=O)O)C(=O)O
inactive: activity change, negative = cytotoxicity [1] -2.43% [at 19 µM] | activity change, negative = cytotoxicity [2] 8.98% [at 19 µM] | activity change, negative = cytotoxicity [3] 1.29% [at 19 µM] | cAMP activity change [5] 2.89% [at 18.9 µM] | activity change, negative = inhibition [6] 6.72% [at 19 µM] | activation [8] -0.471% [at 19 µM]

NCCS
inactive: Potency [1] | Potency [2] | outcome [3] | Potency [7] | Potency [8]

CC1(C)S[C@@H]2[C@H](N=CN3CCCCCC3)C(=O)N2[C@H]1C(=O)O
inactive: Potency [1] | Potency [2] | outcome [3] | outcome [5] | outcome [6] | Potency [7] | Potency [8]

Cc1ccc(S(=O)(=O)O)c(C)c1
inactive: Potency [1] | Potency [2] | outcome [3] | outcome [4] | outcome [5] | outcome [6] | Potency [8]

CC(=O)c1sc(C)nc1C
inactive: Potency [1] | Potency [2] | outcome [3] | outcome [5] | outcome [6] | Potency [8]

COC(=O)[C@@H]1[C@H]2C[C@H]3c4[nH]c5ccccc5c4CCN3C[C@@H]2CC[C@@H]1O
inactive: Potency [1] | Potency [2] | outcome [3] | outcome [4] | outcome [5] | Potency [7] | Potency [8]
